Screens from PubChem BioAssay.
An excerpt weighted towards active compounds, which were near 8% of everything screened.
KB-V1 MDR tox – qHTS assay for MDR1-selective chemotherapeutics: Primary screen using the drug-selected MDR subline cells KB-V1; AID 1347076, 2019; actives 3.4% (n = 400,000); KB-V1 MDR cells viability, CellTiter-Glo, 72 h; Potency, µM (top dose mostly 46.1 µM), usual class: cytotoxic; note: nearly all actives have a fitted effect of over 60% in size
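Cytotoxicity via CellTiter-Glo luminescence after 72 h compound exposure at 37 degrees C. Cells: drug-selected KB-V1 line, DMEM phenol-red free plus 10% FBS. Compounds tested at multiple concentrations; normalized data fitted to concentration-effect curves.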
HT1080 IDH1KD tx – qHTS for induction of synthetic lethality in tumor cells producing 2HG: qHTS for the HT-1080-IDH1KD cell line; HT-1080 IDH1 knockdown viability, ATP luminescence, 48 h; Potency, µM (doses to about 46.1 µM), actives largely listed as cytotoxic; actives 2% (n = 360,000); AID 686971, 2013
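Using the IDH1-knockdown HT-1080 line run in the same batch and compound series as the NT line, viability after 48 h at 37 °C was determined by CellTiter-Glo luminescence and expressed as % activity.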
MCF10A rerep – A quantitative high throughput screen for small molecules that induce DNA re-replication in MCF 10a normal breast cells. actives 2.9% (n = 350,000). Potency, µM (titrated, usually from 46.1 µM), most hits filed as activators. MCF 10A DNA re-replication, Hoechst nuclear intensity, 48 h; note: nearly all actives have a fitted effect of over 50% in size
KB-3-1 tox – qHTS assay for MDR1-selective chemotherapeutics: Primary screen using the parental adenocarcinoma cell KB-3-1; AID 1347075, 2019; Potency, µM (titrated, usually from 46.1 µM), most hits filed as cytotoxic; actives 1.4% (n = 400,000); KB-3-1 viability, CellTiter-Glo ATP luminescence, 72 h; note: nearly all actives have a fitted effect of over 60% in size
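Viability of parental KB-3-1 cells, measured by CellTiter-Glo luminescence, followed a 72 h incubation at 37 °C with pinned compounds in phenol-red-free DMEM containing 10% FBS.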
HT1080-NT tox – qHTS for induction of synthetic lethality in tumor cells producing 2HG: qHTS for the HT-1080-NT fibrosarcoma cell line; Potency, µM (top dose mostly 46.1 µM), most hits filed as cytotoxic; actives 1.6% (n = 360,000); HT-1080-NT fibrosarcoma viability, CellTiter-Glo ATP luminescence, 48 h;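 note: NT is the 2HG producing partner of a matched IDH1 knockdown line; nearly all actives have a fitted effect of over 55% in size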
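HT-1080-NT fibrosarcoma cells (2HG-overproducing), 750 cells/well in RPMI with 5% FBS, dosed after 2 h and incubated 48 h at 37C. CellTiter-Glo luminescence normalized to DMSO and no-cell wells; concentration-response curves fitted and classed.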
SW480 rerep – A quantitative high throughput screen for small molecules that induce DNA re-replication in SW480 colon adenocarcinoma cells; Potency, µM (titrated, usually from 46.1 µM), usual class: activators; AID 624297, 2012; actives 1.8% (n = 340,000); SW480 DNA re-replication, Hoechst DNA content imaging, 48 h; note: nearly all actives have a fitted effect of over 55% in size
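Image-based read-out: total Hoechst fluorescence of nuclei (405 nm excitation, 500-530 nm emission), with hits raising the fraction of high-intensity nuclei. SW480 colon cells incubated 48 hr with compounds at 37 C.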
Hits are given with their value; [ ] = another dose, or the depositor's remark. Calls come from the whole dose curve; as a rule, active = well fitted curve in the direction sought with a large enough effect; inconclusive = small, poorly fitted or top-dose-only effect, or another doubt; inactive = no such curve, though single readings can be large; an effect the other way counts as inactive or inconclusive.

Results for O=C(NCc1cccs1)C1CCCN1S(=O)(=O)c1ccccc1F (stereo not given) ?
KB-V1 MDR tox: 12µM; HT1080 IDH1KD tx: inactive; MCF10A rerep: inactive; KB-3-1 tox: inactive; HT1080-NT tox: inactive; SW480 rerep: inactive

What do the screens show for `COc1ccc([N+](=O)[O-])cc1NC(=O)COC(=O)C12CC3CC(CC(O)(C3)C1)C2`?
KB-V1 MDR tox: inactive; HT1080 IDH1KD tx: inactive; KB-3-1 tox: inactive; HT1080-NT tox: inactive

What do the screens show for `Cc1cccc(C(=O)NCC(=O)OCc2cc(=O)n3nc(C4CC4)sc3n2)c1`?
KB-V1 MDR tox: inactive; KB-3-1 tox: inactive

Results for O=C(Cn1cnc([N+](=O)[O-])n1)N/N=C/c1ccc(O)cc1O ?
KB-V1 MDR tox: inactive; HT1080 IDH1KD tx: 18µM; MCF10A rerep: inactive; KB-3-1 tox: inactive; HT1080-NT tox: inconclusive; SW480 rerep: 12µM

How did COC(=O)/C=c1/s/c(=C(/C#N)C(=O)N2CCCCC2)n(-c2ccccc2)c1=O do in these assays?
KB-V1 MDR tox: inactive; HT1080 IDH1KD tx: inactive; MCF10A rerep: inactive; KB-3-1 tox: inactive; HT1080-NT tox: inactive; SW480 rerep: 0.33µM

What do the screens show for `CC(C)(C)c1ccc(/C=N/NC(=S)NC2CCCCC2)cc1`?
KB-V1 MDR tox: inconclusive; HT1080 IDH1KD tx: inconclusive; MCF10A rerep: 16.4µM; KB-3-1 tox: inconclusive; HT1080-NT tox: inactive; SW480 rerep: inconclusive

How did Cc1ccc(CNC(=O)CCCn2c(=O)[nH]c3ccc(Br)cc3c2=O)cc1 do in these assays?
KB-V1 MDR tox: inactive; KB-3-1 tox: inactive

How did CC1=C(C)/C(=N\OS(=O)(=O)c2ccccc2)C=CC1=O do in these assays?
KB-V1 MDR tox: 16µM; HT1080 IDH1KD tx: 8.9µM; MCF10A rerep: inconclusive; KB-3-1 tox: 11µM; HT1080-NT tox: 7.1µM; SW480 rerep: 10µM

Results for O=c1[nH]c2ccccc2nc1/C=C/c1ccccc1 ?
KB-V1 MDR tox: inactive; HT1080 IDH1KD tx: inactive; MCF10A rerep: 3.66µM; KB-3-1 tox: inactive; HT1080-NT tox: inactive; SW480 rerep: inconclusive

How did COCCNC(=O)CSc1nc2ccccc2c2nc(C)nn12 do in these assays?
KB-V1 MDR tox: inactive; HT1080 IDH1KD tx: inactive; MCF10A rerep: inactive; KB-3-1 tox: inactive; HT1080-NT tox: inactive; SW480 rerep: inactive

How did O=C1C=C(NCCN2CCOCC2)C(=O)c2cnccc21 do in these assays?
MCF10A rerep: inconclusive; SW480 rerep: 10µM

What do the screens show for `Nc1[nH]c(=S)[nH]c(=O)c1N`?
KB-V1 MDR tox: inactive; KB-3-1 tox: inactive

How did CCOc1cc(-c2nc(-c3ccccc3)c(-c3cc([N+](=O)[O-])ccc3C)[nH]2)ccc1O do in these assays?
KB-V1 MDR tox: 18.4µM; HT1080 IDH1KD tx: inactive; MCF10A rerep: inactive; KB-3-1 tox: inactive; HT1080-NT tox: inactive; SW480 rerep: inactive

What do the screens show for `O=C(CN1C(=O)NC2(CCCC2)C1=O)NNC(=O)c1ccc(Cl)cc1`?
KB-V1 MDR tox: inconclusive; HT1080 IDH1KD tx: inactive; MCF10A rerep: inactive; KB-3-1 tox: inactive; HT1080-NT tox: inactive; SW480 rerep: inactive

How did CCOc1ccc(OCC)c(NC(=O)C2COc3ccccc3O2)c1 (stereo not given) do in these assays?
KB-V1 MDR tox: 21µM; HT1080 IDH1KD tx: inactive; MCF10A rerep: inconclusive; KB-3-1 tox: inactive; HT1080-NT tox: inactive; SW480 rerep: inactive

Results for COc1ccc(Cl)cc1NC(=O)Cn1nnc(C(=O)NCc2cccs2)c1N ?
KB-V1 MDR tox: inconclusive; KB-3-1 tox: 7.31µM

What do the screens show for `CCOC(=O)c1sc2nc3c(SCC(=O)O)cc(C(=O)c4ccccc4O)cn3c(=O)c2c1C`?
KB-V1 MDR tox: inactive; HT1080 IDH1KD tx: inactive; MCF10A rerep: inactive; KB-3-1 tox: inactive; HT1080-NT tox: inactive; SW480 rerep: inactive

Results for COc1ccc(NC(=O)CSc2ncc3c(n2)-c2cc(Cl)ccc2N(Cc2ccccc2F)S3(=O)=O)cc1 ?
KB-V1 MDR tox: inactive; KB-3-1 tox: inactive

How did Cc1c(C(=O)NCc2ccccn2)sc2nc(-c3ccc(F)cc3)cn12 do in these assays?
KB-V1 MDR tox: inactive; HT1080 IDH1KD tx: inconclusive; MCF10A rerep: inconclusive; KB-3-1 tox: inconclusive; HT1080-NT tox: inactive; SW480 rerep: inactive

Results for O=C(NCc1cccc(C(F)(F)F)c1)C1CC(c2ccccc2C(F)(F)F)=NO1 (stereo not given) ?
KB-V1 MDR tox: inconclusive; HT1080 IDH1KD tx: 26µM; MCF10A rerep: 23µM; KB-3-1 tox: inconclusive; HT1080-NT tox: inconclusive; SW480 rerep: inconclusive

What do the screens show for `OCCN(Cc1cccnc1)Cc1ccccn1`?
KB-V1 MDR tox: 10.3µM; HT1080 IDH1KD tx: inactive; MCF10A rerep: inactive; KB-3-1 tox: inactive; HT1080-NT tox: inactive; SW480 rerep: inactive

Results for CCCN(C(=O)COc1cc(=O)n(CC)c2ccccc12)c1ccc(C(C)C)cc1 ?
KB-V1 MDR tox: 13µM; KB-3-1 tox: inconclusive

How did O=C1OCC2=C1C(c1ccc(F)cc1)c1cc3c(cc1N2)OCO3 (stereo not given) do in these assays?
KB-V1 MDR tox: 0.15µM; HT1080 IDH1KD tx: 0.12µM; MCF10A rerep: inconclusive; KB-3-1 tox: 0.037µM; HT1080-NT tox: 0.18µM; SW480 rerep: 0.16µM

Results for CCOC(=O)CN1C=C(c2ccc3ccccc3n2)C(C[N+](=O)[O-])c2ccccc21 (stereo not given) ?
KB-V1 MDR tox: inactive; HT1080 IDH1KD tx: inactive; MCF10A rerep: 16.4µM; KB-3-1 tox: inactive; HT1080-NT tox: inactive; SW480 rerep: inconclusive

How did CC1CCCCN1C(=O)CCNC(=O)Cn1cnc2ccccc2c1=O (stereo not given) do in these assays?
KB-V1 MDR tox: inactive; HT1080 IDH1KD tx: inactive; MCF10A rerep: inactive; KB-3-1 tox: inactive; HT1080-NT tox: inactive; SW480 rerep: inactive

What do the screens show for `COc1cc(NC(=O)CSc2nnc3ccccn23)cc(OC)c1`?
KB-V1 MDR tox: inactive; HT1080 IDH1KD tx: inactive; MCF10A rerep: inactive; KB-3-1 tox: inactive; HT1080-NT tox: inactive; SW480 rerep: inactive

Results for O=C(CSc1ccccc1)Nc1ccc(-c2nc3ccccc3[nH]2)cc1 ?
KB-V1 MDR tox: inconclusive; HT1080 IDH1KD tx: inconclusive; MCF10A rerep: inconclusive; KB-3-1 tox: 21µM; HT1080-NT tox: 13µM; SW480 rerep: inactive

Results for Cc1cc(N2C(=O)C(O)=C(C(=O)c3cc4ccccc4o3)C2c2ccc([N+](=O)[O-])cc2)no1 (stereo not given) ?
KB-V1 MDR tox: inactive; HT1080 IDH1KD tx: inactive; MCF10A rerep: inactive; KB-3-1 tox: inactive; HT1080-NT tox: inactive; SW480 rerep: inactive
